Results reported in PubChem BioAssay (Tox21).
Several values for one entry are separate records, joined by “and”; a condition that tells them apart may be missing. Equal values may be shown once. Inconclusive results are not listed. A call without a number means that no potency is given here. Values without a mark were called inactive. Activity calls are given as the source filed them. Calls follow the shape of the dose curve; as a rule, active = well fitted cell-killing curve with a large enough effect in the repeat runs; inconclusive = weak or mixed curves, or effect the other way; inactive = flat fitted curve, though single readings scatter.

Assay: cAMP Responsive Elements (CRE) small molecule antagonists, cell-based qHTS assay: qHTS cell viability counter screen (AID 2060913); also: nearly all actives have a fitted effect of over 40% in size
Conditions: CRE-bla HEK293T viability, CellTiter-Glo luminescence, 5 h; series mostly up to 92.4 µM
Method in brief: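 Steps: cells plated and held 18 hrs at 37 C/5% CO2; compounds and NKH477 (0.25 uM final) added; 3 hrs incubation; reporter substrate read; CellTiter-Glo added to measure cytotoxicity by luminescence.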
Potency is read from the fitted curve at half-maximal effect.

Structure (SMILES)	Potency	viability change, negative = cytotoxic
COc1cc2ncnc(Nc3ccc(F)c(Cl)c3)c2cc1OCCCN1CCOCC1	inactive	
CN(C)C(=O)C1(N2CCCCC2)CCN(CC[C@@]2(c3ccc(Cl)c(Cl)c3)CN(C(=O)c3ccccc3)CCO2)CC1	64.1 µM (active)	
CC1=C(Br)C(=O)C(Br)=C/C1=C(/c1ccccc1S(=O)(=O)O)c1cc(Br)c(O)c(Br)c1C	inactive	
Cc1c(O)cccc1O	inactive	
CCCCCCCCCCCC[N+](C)(C)C	54.3 µM (active) and 61.1 µM (active) and 68.6 µM (active)	
CC(=O)OCC(=O)[C@@]12N=C(C)O[C@@H]1C[C@H]1[C@@H]3CCC4=CC(=O)C=C[C@]4(C)[C@H]3[C@@H](O)C[C@@]12C	inactive	
Nc1ccc2c(c1)CN1C(=O)c3ccccc3C1=N2		-16.9% [at 18.9 µM]
C[Si]1(C)N[Si](C)(C)N[Si](C)(C)N1	inactive	
CC(CC1c2ccccc2CCc2ccccc21)CN(C)C (stereo not given)	inactive	
CCCCCC(=O)OCCc1ccccc1	inactive	
CC(C)(c1cc(Br)c(OCCO)c(Br)c1)c1cc(Br)c(OCCO)c(Br)c1	inactive	
COc1ccc(CCN2CCC(Nc3nc4ccccc4n3Cc3ccc(F)cc3)CC2)cc1	35.1 µM (active)	
NNc1nc(-c2ccc([N+](=O)[O-])cc2)cs1	inactive	
CCCOCCC	inactive	
CCNC(=O)N1CCN(CCCC(c2ccc(F)cc2)c2ccc(F)cc2)CC1	inactive	
Cc1ccc(C)c([N+](=O)[O-])c1	inactive	
CC/C=C\CCOC(=O)c1ccccc1	inactive	
C=C(C)CCCC(C)CCO (stereo not given)	inactive	
C=C(C)C(=O)OCCOCC	inactive	
COC(=O)/C=C(\C)CCC=C(C)C	inactive	

Structure (SMILES)	Potency	viability change, negative = cytotoxic
CC/C(=C(\c1ccc(O)cc1)c1ccc(OCCN(C)C)cc1)c1ccccc1	68.7 µM (active)	
CCC(C)(C)C1CCC(O)CC1 (stereo not given)	inactive	
NC(=O)c1ccccc1[N+](=O)[O-]	inactive	
Cc1ccc(S(=O)(=O)NC(=O)NN2CC3CCCC3C2)cc1 (stereo not given)	inactive	
CCC(C)c1nccnc1OC (stereo not given)	inactive	
Cc1nc(-c2ccc3c(c2)CCN(CCC2CCC(NC(=O)/C=C/c4ccc(F)cc4)CC2)CC3)no1 (stereo not given)	inactive	
CC(C)CCOC(=O)/C=C/c1ccccc1	inactive	
O=C(NCN1CCOCC1)c1cnccn1	inactive	
C=Cc1ccc(C=C)cc1	inactive	
Cc1cc(NC(=O)C2=C(O)c3ccccc3S(=O)(=O)N2C)no1	inactive	
CC(C#N)(CCC(=O)O)N=NC(C)(C#N)CCC(=O)O (stereo not given)	inactive	
FC(F)(F)c1ccc(Cl)cc1Cl	inactive	
Oc1cccc2cc3cccc(O)c3c(O)c12	inactive	
CC(C)(C)c1ccc(O)c(C(C)(C)C)c1	48.6 µM (active)	
Cc1cccc2nccnc12	inactive	
Cc1cccc(C)c1OCC(=O)N[C@@H](Cc1ccccc1)[C@@H](O)C[C@H](Cc1ccccc1)NC(=O)[C@H](C(C)C)N1CCCNC1=O	inactive	
CC(C)C[C@H](NC(=O)[C@H](CCc1ccccc1)NC(=O)CN1CCOCC1)C(=O)N[C@@H](Cc1ccccc1)C(=O)N[C@@H](CC(C)C)C(=O)[C@@]1(C)CO1	inactive	
O=C(Nc1cccc([N+](=O)[O-])c1)c1cc2ccccc2cc1O	inactive	
CC(CN(C)C)CN1c2ccccc2CCc2ccccc21 (stereo not given)	inactive	
COc1ccc(-c2cc(=S)ss2)cc1	inactive	
